These results are taken from PubChem BioAssay AID588727 (Southern Research Specialized Biocontainment Screening …, 2011).

This test can be described thus: inhibitors of VEEV TC-83 cytopathic effect, confirmation, Vero cells (AID 588727). The following applies: VEEV TC-83 cytopathic effect inhibition, at 20 µM. A general note: Cytopathic effects are the visible damage that an infection or toxin causes in cultured cells.
Setting [1] is: stronger effect = higher value unless noted.
[2] abbreviates: measured here: 10K pilot screen inhibition, stronger effect = higher value.

Out of some 350,000 compounds screened, about 450 (0.13%) were called active. No rule for the calls is given here. Only a sample is shown. Entries with a potency or affinity are not part of this list.

The term inhibition denotes the change of the read-out against control, counted positive when it falls. As to `O=C(CCC1CCCN(C(=O)CCN2CCCCC2=O)C1)NCc1ccccc1F` (stereo not given), under setting [1], the inhibition is 0.405% [measured here: 10K pilot screen inhibition, stronger effect = higher value] and the molecule was classed as inactive.

As for `C=CCN1C(=O)c2ccc(C(=O)NCCc3ccc(OC)c(OC)c3)cc2C1=O`, the inhibition under setting [1] was 0.34% (inactive).

As to `CC1CCCCC1NC(=O)COCc1cc(-c2cccs2)on1` (stereo not given), the inhibition result under setting [1] was “inactive”.

In the case of `Cc1cc(C(=O)Cn2nnc3ccccc3c2=O)c(C)n1-c1c(C)n(C)n(-c2ccccc2)c1=O`, the inhibition result under setting [1] was “inactive”.

Regarding `COc1ccc(-n2c(C)cc(C(=O)Cn3nnc4ccccc4c3=O)c2C)cc1`, under setting [1], the inhibition was 1.42% (inactive).

On to `CC1Sc2ccc(S(=O)(=O)CCC(=O)N3CCCC3)cc2NC1=O` (stereo not given), for which the inhibition under setting [1] was 2.36% (inactive).

As for `O=C(CSc1nc(-c2ccccc2Cl)ns1)c1ccc(Cl)cc1`, under setting [1], the inhibition is 1.15% (inactive).

Regarding `COC(=O)c1ccc(N/C(=N/S(=O)(=O)c2ccccc2)c2ccccc2)cc1`, the inhibition under setting [1] was 1.58% (inactive).

For `CCC(C)N=Cc1c(Nc2ccccc2)nc2c(C)cccn2c1=O` (stereo not given), under setting [1], the inhibition result is “inactive”.

With `CCCC[C@H]1COCCS(=O)(=O)N1Cc1cccc([N+](=O)[O-])c1`, the inhibition entry under setting [1] is “inactive”.

As for `O=C(NCc1cccnc1)/C(=C/c1ccc(-c2cccc(Cl)c2)o1)S(=O)(=O)c1ccccc1`, the inhibition under setting [1] was 9.73% (inactive).

`O=C(NCc1cccnc1)/C(=C\c1ccc(-c2ccc(Cl)c(Cl)c2)o1)S(=O)(=O)c1ccccc1`: under setting [1], the inhibition is 0.29% (inactive).

As to `O=C(NC1CCCc2ccccc21)c1ccc(Br)cc1` (stereo not given), under setting [1], the inhibition is 0.82% (inactive).

Turning to `O=C(CCNC(=O)c1ccccc1)NC1CCCc2ccccc21` (stereo not given), under setting [1], the inhibition result was “inactive”.

As for `O=C(Cc1ccc(Br)cc1)NC1CCCc2ccccc21` (stereo not given), under setting [1], the inhibition was 3.28% (inactive).

In the case of `O=C(CCNC(=O)c1ccc([N+](=O)[O-])cc1)NC1CCCc2ccccc21` (stereo not given), the inhibition under setting [1] was 9.16% (inactive).

In the case of `CC(SCC(=O)Nc1ccccc1Br)c1nc2ccccc2c(=O)[nH]1` (stereo not given), under setting [1], the inhibition result is “inactive”.

On to `CCCOc1ccc(C(=O)Nc2cc(S(=O)(=O)N3CCOCC3)ccc2N2CCOCC2)cc1`, for which the inhibition under setting [1] was 6.81% (inactive).

Take `CC(=O)c1ccc(S(=O)(=O)N2CCN(C(=O)c3ccc(-n4nc(C)c(Cl)c4C)cc3)CC2)cc1`: the inhibition under setting [1] is 2.19% (inactive).

In the case of `O=[N+]([O-])c1cccc(/C=C/c2ccccn2)c1`, under setting [1], the inhibition was 0.25% (inactive).

As to `O=[N+]([O-])c1cccc(/C=C/c2ccncc2)c1`, the inhibition entry under setting [1] was “inactive”.

Regarding `O=C(CCNS(=O)(=O)c1cccc(Cl)c1)OCC(=O)N1CCN(C(=O)c2ccco2)CC1`, the inhibition under setting [1] is 0.85% (inactive).

As for `O=C(CC1SC(N2CCOCC2)=NC1=O)Nc1ccccc1Cl` (stereo not given), the inhibition under setting [1] was 2.68% (inactive).

For the molecule `C=CCN1C(c2ccc(Br)cc2)=CS/C1=C(\C#N)c1nnc(N2CCOCC2)n1-c1ccccc1`, the inhibition under setting [1] was 11.4% (inactive).

For the molecule `Cc1ccccc1CC1SC(N=C(N)N)=NC1=O` (stereo not given), under setting [1], the inhibition was 1.59% (inactive).

As to `CC(=O)/C(C#N)=C1\NC(=O)C(Cc2cc(Cl)ccc2Cl)S1` (stereo not given), under setting [1], the inhibition was 3.03% (inactive).

Turning to `O=C1N/C(=N\c2ccccn2)SC1Cc1ccccc1Cl` (stereo not given), under setting [1], the inhibition was 4.16% (inactive).

Regarding `Cc1ccccc1CC1SC(N)=NC1=O` (stereo not given), under setting [1], the inhibition is 1.28% (inactive).

Turning to `O=c1c2ccccc2nc(-c2ccco2)n1-c1nc2ccccc2s1`, the inhibition under setting [1] was 1.81% (inactive).

Consider `FC(F)Oc1ccc(NC(=S)N2CCc3ccccc32)cc1`, for which the inhibition under setting [1] is 0.39% (inactive).

On to `Cc1ccccc1C(=O)N1CCC(C(=O)Nc2sccc2C(N)=O)CC1`, for which the inhibition under setting [1] was 2.51% (inactive).

On to `CN(Cc1ccc(O)cc1)C1CCCCC1`, for which the inhibition under setting [1] is 1.27% (inactive).

On to `OCC1(CCOc2ccccc2)CCN(Cc2cn[nH]c2-c2ccc(F)cc2)CC1`, for which the inhibition under setting [1] was 2.7% (inactive).

With `OCC1(CCOc2ccccc2)CCN(Cc2ccncc2)CC1`, the inhibition under setting [1] was 0.23% (inactive).

On to `C=CCOc1ccc(C=Nc2ccc(Cl)cc2)c(O)c1`, for which, under setting [1], the inhibition was 0.47% (inactive).

Consider `Cc1c(C(=O)N(C)CCn2ccnc2C)oc2c(F)cccc12`, for which the inhibition under setting [1] was 1.03% (inactive).

Take `CCN(CC)C(=O)c1sc(NC(=O)c2ccoc2C)c(C(=O)OC)c1C`: the inhibition under setting [1] was 1.79% (inactive).

Take `CN1CCN(CCCNC(=O)c2ccc(/C=C3\Oc4ccccc4N(Cc4ccccc4F)C3=O)cc2)CC1`: under setting [1], the inhibition was 13.6% (inactive).

With `O=C(NCCN1CCOCC1)c1ccc(/C=C2\Sc3ccccc3N(Cc3ccccc3F)C2=O)cc1`, under setting [1], the inhibition was 10.8% (inactive).

For `COc1ccccc1N1CCN(C(=S)Nc2ccccc2)CC1`, the inhibition under setting [1] was 1.3% (inactive).

Take `CC(C)Oc1ccc(Cl)cc1Nc1nc(NCCO)nc(N2CCCC2)n1`: the inhibition is 4.93% (inactive) (stronger effect = higher value) and 4.53% under setting [2].

For `Cc1ccc(NC(=O)CN2C(=O)NC3(CCCc4ccccc43)C2=O)c([N+](=O)[O-])c1` (stereo not given), under setting [1], the inhibition is 1.12% (inactive).

Turning to `Cc1ccccc1NS(=O)(=O)c1nnc(NC(=O)c2ccccc2F)s1`, the inhibition is 1.96% (inactive) (stronger effect = higher value) and 3.31% under setting [2].

Take `CC1(C)CC(=O)C=C(/C=C/c2ccccc2)C1`: the inhibition under setting [1] is 0.62% (inactive).

Take `C(=C\c1ccncc1)/c1ccccc1`: the inhibition under setting [1] is 0.98% (inactive).

On to `Cc1ccnc(SCc2cc(=O)c(OC(=O)c3cc([N+](=O)[O-])ccc3Cl)co2)n1`, for which, under setting [1], the inhibition is 0.24% (inactive).

Turning to `CCOC(=O)c1sc(=S)sc1SCc1cccc(C(F)(F)F)c1`, the inhibition result under setting [1] is “inactive”.

Consider `O=S1(=O)C=C(SCc2ccc(F)cc2)Nc2ccccc21`, for which the inhibition entry under setting [1] was “inactive”.

As to `CCCc1c(C(=O)NNc2cccc(Cl)c2)cnn1-c1ccccc1`, the inhibition under setting [1] was 2.24% (inactive).

For the molecule `CCCc1c(NC(=O)Nc2ccc(F)cc2)cnn1-c1ccc(Cl)cc1`, the inhibition under setting [1] is 3.23% (inactive).

As to `CCCc1c(C(=O)Nc2ccc(F)cc2F)cnn1-c1ccccc1`, the inhibition entry under setting [1] was “inactive”.

As for `CCCc1c(C(=O)Nc2ccc(F)cc2)cnn1-c1ccccc1`, the inhibition under setting [1] is 7.43% (inactive).

As to `CC(Sc1nc2ncc(Cl)cc2[nH]1)C(=O)c1c(N)n(C)c(=O)n(C)c1=O` (stereo not given), the inhibition under setting [1] was 10.7% (inactive).

Turning to `Cn1ncc2c(=O)[nH]cnc21`, the inhibition under setting [1] is 0.51% (inactive).

For the molecule `CC(=O)Nc1ccc(S(=O)(=O)N(C)CC(=O)OCC(=O)N(CC(C)C)C2CCS(=O)(=O)C2)cc1` (stereo not given), the inhibition under setting [1] was 6.9% (inactive).

As to `COc1ccc(NC(=O)CN(C)C(=O)c2cn(-c3ccccc3)nc2-c2cccnc2)cc1`, the inhibition under setting [1] is 6.98% (inactive).

Consider `CSCCC(NS(=O)(=O)c1ccc(Cl)cc1)C(=O)OCC(=O)NC12CC3CC(CC(C3)C1)C2` (stereo not given), for which the inhibition under setting [1] is 2.38% (inactive).

Take `O=C1Nc2ccccc2C1(O)c1ccccc1O` (stereo not given): the inhibition under setting [1] was 0.23% (inactive).

On to `COc1cc2c(O)c3c(c(-c4ccc5c(c4)OCO5)c2cc1OC)C(=O)OC3`, for which the inhibition under setting [1] was 8.81% (inactive).

With `COc1c(NC(C)=O)c2c(c([N+](=O)[O-])c1OC)C(=O)OC2`, the inhibition under setting [1] was 0.9% (inactive).

Regarding `O=S(=O)(NCc1ccccc1Cl)c1ccc(-n2cnnn2)cc1`, under setting [1], the inhibition was 1.99% (inactive).

On to `CCCOc1ccc(C(=O)NNC(=S)NC(=O)c2ccccc2)cc1`, for which the inhibition under setting [1] is 7.4% (inactive).

As for `CCC(=O)NC(=S)NNC(=O)c1ccc(OC)cc1`, under setting [1], the inhibition is 3.83% (inactive).

As to `C=CCNC(=S)NNC(=O)c1ccc(OCCC)cc1`, the inhibition under setting [1] was 1.27% (inactive).

With `CCCCC(=O)NC(=S)NNC(=O)c1ccc(OC)cc1`, the inhibition under setting [1] is 11% (inactive).

With `CCCn1c(N)c(C(=O)CSc2nnc(N)s2)c(=O)[nH]c1=O`, under setting [1], the inhibition was 8.01% (inactive).

With `CCC1(CC)NC(=O)N(CC(=O)Nc2ccc(C)cc2C)C1=O`, the inhibition under setting [1] was 1.89% (inactive).

`Cc1cn([C@H]2C[C@H](O)[C@@H](CNC(=O)[C@@H]3CCCN3Cc3ccccc3)O2)c(=O)[nH]c1=O`: the inhibition under setting [1] is 1.26% (inactive).

Turning to `COCC(=O)N1CCCC(C(=O)c2ccc(-c3ccccc3)c(F)c2)C1` (stereo not given), the inhibition under setting [1] is 3.71% (inactive).

Turning to `COc1cc(/C=C/C(=O)c2ccc(NS(=O)(=O)c3ccc(C)cc3)cc2)ccc1OC(F)F`, the inhibition under setting [1] is 42.9% (inactive).

For the molecule `COc1cc(OC)c(OC)cc1/C=C/C(=O)c1ccc(NS(=O)(=O)c2ccc(C)cc2)cc1`, the inhibition under setting [1] was 6.43% (inactive).

Turning to `COCCNC(=O)CCCn1c(=O)c2cc(OC)c(OC)cc2n(CC(=O)Nc2ccccc2OC)c1=O`, the inhibition under setting [1] is 1.37% (inactive).

Turning to `O=C(CCc1ccccc1)N1CCN(c2ccc(Cl)cc2)CC1`, the inhibition under setting [1] was 0.61% (inactive).

Turning to `CCCN(CCC)CCCNC(=O)c1ccc2c(Cl)c3c(nc2c1)CCC3`, the inhibition entry under setting [1] is “inactive”.

For the molecule `CCCCN(CC)CCNC(=O)c1ccc2c(Cl)c3c(nc2c1)CCC3`, under setting [1], the inhibition result is “inactive”.

As for `COc1cc2cc(C(=O)N/N=C/c3ccc(F)cc3)[nH]c2cc1OC`, the inhibition under setting [1] was 2.5% (inactive).

For the molecule `CCN1CCN(c2cc(C)c3cc(NC(=S)N4CCN(c5ccc(F)cc5)CC4)ccc3n2)CC1`, the inhibition under setting [1] was 0.9% (inactive).

As to `Cc1nn(Cc2cccc(C(=O)O)c2)c(C)c1[N+](=O)[O-]`, the inhibition under setting [1] was 1.46% (inactive).

Regarding `O=c1c2ccccc2nc2n1C(CSc1ccccc1)CS2` (stereo not given), the inhibition under setting [1] is 1% (inactive).

Consider `Nc1ccccc1SCC1CSc2nc3ccccc3c(=O)n21` (stereo not given), for which the inhibition under setting [1] was 1.18% (inactive).

`O=C(Nc1ccccc1SCC1CSc2nc3ccccc3c(=O)n21)c1ccccc1` (stereo not given): the inhibition under setting [1] is 7.04% (inactive).

`O=C(Nc1ccccc1SCC1CSc2nc3ccccc3c(=O)n21)c1ccccc1Cl` (stereo not given): the inhibition under setting [1] is 13.7% (inactive).

For `CC(NC(=O)Cn1c(=O)[nH]c2ccsc2c1=O)C12CC3CC(CC(C3)C1)C2` (stereo not given), the inhibition under setting [1] was 4.05% (inactive).

Turning to `O=C(N/N=C/c1ccc(F)cc1)c1cc(-c2ccc3c(c2)OCO3)n[nH]1`, under setting [1], the inhibition is 3.22% (inactive).

As to `CN(CC(=O)Nc1ccc(F)cc1)C(=O)COC(=O)/C=C/c1ccccc1[N+](=O)[O-]`, the inhibition under setting [1] is 5.33% (inactive).

With `COc1ccc(/C=N/Nc2nonc2N)cc1`, under setting [1], the inhibition was 0.29% (inactive).

On to `COc1ccc(C2c3c(ncn(CCN4CCOCC4)c3=N)Oc3ccc4ccccc4c32)cc1OC` (stereo not given), for which, under setting [1], the inhibition was 1.27% (inactive).

In the case of `COc1ccc(C2c3c(ncn(CCCO)c3=N)Oc3ccc4ccccc4c32)cc1OC` (stereo not given), the inhibition under setting [1] was 4.99% (inactive).

Regarding `Cc1ccc2sc(NNC(=O)C3=COCCO3)nc2c1C`, the inhibition under setting [1] is 2.26% (inactive).

On to `CN(C)/C=C/C(=O)c1ccccc1OCc1cnc(Cl)s1`, for which the inhibition entry under setting [1] is “inactive”.

Regarding `CC(C)(C)OC(=O)N1CCN(C(=O)c2[nH]cnc2C(=O)N[C@@H](Cc2ccccc2)C(=O)OCc2ccccc2)CC1`, the inhibition under setting [1] is 2.09% (inactive).

For the molecule `CC(C)(C)OC(=O)[C@H](Cc1ccccc1)NC(=O)c1nc[nH]c1C(=O)N1CCN(c2ccccc2)CC1`, the inhibition under setting [1] was 5.56% (inactive).
